Measurements reported in PubChem BioAssay AID1159580 (chemical genetic matrix, 2015).
The campaign covered roughly 5,500 compounds. About 2,000 (36%) were called active. Not shown: some 18% with an inconclusive outcome. Cut-off read from the data, not from the text of the source: active = normalized growth mostly below about 0.91 (no sharp cut-off); inconclusive = no clear call, values can overlap the other calls; inactive = mostly above about 0.92. The list shows a part of the results.

Assay: chemical genetic growth profiling, strain panel (AID 1159580);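 note: tested at 20 µM; growth read once vehicle control cultures reached saturation at 30 °C; 1 = growth at the plate median or of vehicle wells; lower values mean less growth of the strain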
Conditions: growth OD

Measured: normalized growth

CC(C)(C)NCC(O)c1cc(Cl)c(N)c(Cl)c1 (centres undefined)
inactive: S. cerevisiae deletion strains, locus YJR043C, strain POL32, stronger effect = lower value 1.01 | S. cerevisiae deletion strains, locus YJR075W, strain HOC1, stronger effect = lower value 1.01 | S. cerevisiae deletion strains, locus YKL009W, strain mrt4, stronger effect = lower value 1 | S. cerevisiae deletion strains, locus YKL068W, stronger effect = lower value 1 | S. cerevisiae deletion strains, locus YKL085W, strain MDH1 (second series), stronger effect = lower value 1.01 | S. cerevisiae deletion strains, locus YKL085W, strain MDH1, stronger effect = lower value 1.01 | S. cerevisiae deletion strains, locus YKL160W, strain elf1, stronger effect = lower value 0.998 | S. cerevisiae deletion strains, locus YKL190W, strain CNB1, stronger effect = lower value 1 | S. cerevisiae deletion strains, locus YKR001C, strain vps1, stronger effect = lower value 1.01 | S. cerevisiae deletion strains, locus YKR026C, strain gcn3, stronger effect = lower value 0.999 | S. cerevisiae deletion strains, locus YKR091W, strain srl3, stronger effect = lower value 1 | S. cerevisiae deletion strains, locus YLL001W, strain dnm1, stronger effect = lower value 0.983 | S. cerevisiae deletion strains, locus YLL026W, stronger effect = lower value 0.992 | S. cerevisiae deletion strains, locus YLL041C, strain sdh2, stronger effect = lower value 1 | S. cerevisiae deletion strains, locus YLR027C, strain aat2, stronger effect = lower value 0.999 | S. cerevisiae deletion strains, locus YLR039C, strain RIC1, stronger effect = lower value 1.02 | S. cerevisiae deletion strains, locus YLR058C, strain SHM2, stronger effect = lower value 1.02 | S. cerevisiae deletion strains, locus YLR102C, strain apc9, stronger effect = lower value 0.992 | S. cerevisiae deletion strains, locus YLR221C, strain rsa3, stronger effect = lower value 1 | S. cerevisiae deletion strains, locus YLR258W, strain gsy2, stronger effect = lower value 0.993 | S. cerevisiae deletion strains, locus YLR262C, strain YPT6 (second series), stronger effect = lower value 0.999 | S. cerevisiae deletion strains, locus YLR262C, strain YPT6, stronger effect = lower value 1.05 | S. cerevisiae deletion strains, locus YLR268W, strain sec22, stronger effect = lower value 0.977 | S. cerevisiae deletion strains, locus YLR320W, strain mms22, stronger effect = lower value 0.996 | S. cerevisiae deletion strains, locus YLR330W, strain CHS5, stronger effect = lower value 1.01 | S. cerevisiae deletion strains, locus YLR342W, strain FKS1 (second series), stronger effect = lower value 1.02 | S. cerevisiae deletion strains, locus YLR342W, strain FKS1, stronger effect = lower value 1 | S. cerevisiae deletion strains, locus YLR357W, strain rsc2, stronger effect = lower value 1 | S. cerevisiae deletion strains, locus YLR370C, strain arc18, stronger effect = lower value 1 | S. cerevisiae deletion strains, locus YLR371W, strain rom2, stronger effect = lower value 0.991 | S. cerevisiae deletion strains, locus YLR384C, strain iki3, stronger effect = lower value 1 | S. cerevisiae deletion strains, locus YLR418C, strain cdc73, stronger effect = lower value 0.976 | S. cerevisiae deletion strains, locus YML016C, strain PPZ1, stronger effect = lower value 1.01 | S. cerevisiae deletion strains, locus YML032C, strain rad52, stronger effect = lower value 0.992 | S. cerevisiae deletion strains, locus YML120C, strain ndi1, stronger effect = lower value 1.01 | S. cerevisiae deletion strains, locus YML124C, strain tub3, stronger effect = lower value 0.999 | S. cerevisiae deletion strains, locus YMR058W, strain fet3, stronger effect = lower value 0.998 | S. cerevisiae deletion strains, locus YMR078C, strain ctf18, stronger effect = lower value 1 | S. cerevisiae deletion strains, locus YMR125W, strain sto1, stronger effect = lower value 0.99 | S. cerevisiae deletion strains, locus YMR129W, stronger effect = lower value 1.01 | S. cerevisiae deletion strains, locus YMR205C, strain PFK2, stronger effect = lower value 0.982 | S. cerevisiae deletion strains, locus YMR223W, strain ubp8, stronger effect = lower value 1 | S. cerevisiae deletion strains, locus YMR231W, strain pep5, stronger effect = lower value 1 | S. cerevisiae deletion strains, locus YMR263W, strain SAP30, stronger effect = lower value 1.01 | S. cerevisiae deletion strains, locus YMR307W, strain GAS1, stronger effect = lower value 0.995 | S. cerevisiae deletion strains, locus YNL067W, strain RPL9B, stronger effect = lower value 1.01 | S. cerevisiae deletion strains, locus YNL071W, strain lat1, stronger effect = lower value 1 | S. cerevisiae deletion strains, locus YNL128W, strain TEP1, stronger effect = lower value 1.02 | S. cerevisiae deletion strains, locus YNL153C, strain GIM3, stronger effect = lower value 1 | S. cerevisiae deletion strains, locus YNL209W, strain ssb2, stronger effect = lower value 1.01 | S. cerevisiae deletion strains, locus YNL233W, strain BNI4, stronger effect = lower value 1.01 | S. cerevisiae deletion strains, locus YNL248C, strain rpa49, stronger effect = lower value 1 | S. cerevisiae deletion strains, locus YNL250W, strain rad50, stronger effect = lower value 0.989 | S. cerevisiae deletion strains, locus YNL271C, strain bni1, stronger effect = lower value 0.99 | S. cerevisiae deletion strains, locus YNL298W, strain CLA4, stronger effect = lower value 0.992 | S. cerevisiae deletion strains, locus YNL307C, strain MCK1, stronger effect = lower value 0.996 | S. cerevisiae deletion strains, locus YNL322C, strain KRE1 (second series), stronger effect = lower value 0.997 | S. cerevisiae deletion strains, locus YNL322C, strain KRE1, stronger effect = lower value 1.01 | S. cerevisiae deletion strains, locus YNR049C, strain mso1, stronger effect = lower value 0.997 | S. cerevisiae deletion strains, locus YNR052C, strain pop2, stronger effect = lower value 1 | S. cerevisiae deletion strains, locus YOL006C, strain TOP1, stronger effect = lower value 1.05 | S. cerevisiae deletion strains, locus YOL012C, strain htz1 1.23 | S. cerevisiae deletion strains, locus YOL147C, strain pex11, stronger effect = lower value 1 | S. cerevisiae deletion strains, locus YOR001W, strain rrp6, stronger effect = lower value 0.99 | S. cerevisiae deletion strains, locus YOR061W, strain CKA2, stronger effect = lower value 1.01 | S. cerevisiae deletion strains, locus YOR069W, strain VPS5, stronger effect = lower value 1.01 | S. cerevisiae deletion strains, locus YOR070C, strain gyp1, stronger effect = lower value 0.994 | S. cerevisiae deletion strains, locus YOR080W, strain dia2, stronger effect = lower value 0.998 | S. cerevisiae deletion strains, locus YOR083W, strain WHI5, stronger effect = lower value 1 | S. cerevisiae deletion strains, locus YOR106W, strain vam3, stronger effect = lower value 0.996 | S. cerevisiae deletion strains, locus YOR136W, strain idh2, stronger effect = lower value 0.991 | S. cerevisiae deletion strains, locus YOR144C, strain elg1, stronger effect = lower value 0.999 | S. cerevisiae deletion strains, locus YOR184W, strain ser1, stronger effect = lower value 1 | S. cerevisiae deletion strains, locus YOR265W, strain rbl2, stronger effect = lower value 1 | S. cerevisiae deletion strains, locus YOR270C, strain vph1, stronger effect = lower value 0.958 | S. cerevisiae deletion strains, locus YOR290C, strain snf2, stronger effect = lower value 0.971 | S. cerevisiae deletion strains, locus YOR316C, strain cot1, stronger effect = lower value 1 | S. cerevisiae deletion strains, locus YPL051W, strain arl3, stronger effect = lower value 0.995 | S. cerevisiae deletion strains, locus YPL055C, strain LGE1, stronger effect = lower value 0.993 | S. cerevisiae deletion strains, locus YPL078C, strain atp4, stronger effect = lower value 0.991 | S. cerevisiae deletion strains, locus YPL106C, strain sse1, stronger effect = lower value 0.985 | S. cerevisiae deletion strains, locus YPL240C, strain hsp82, stronger effect = lower value 1.01 | S. cerevisiae deletion strains, locus YPL241C, strain CIN2, stronger effect = lower value 1 | S. cerevisiae deletion strains, locus YPR119W, strain clb2, stronger effect = lower value 0.999 | S. cerevisiae deletion strains, locus YPR141C, strain kar3, stronger effect = lower value 0.996 | S. cerevisiae deletion strains, locus YPR163C, strain tif3, stronger effect = lower value 0.999 | S. cerevisiae deletion strains, locus YPR167C, strain met16, stronger effect = lower value 0.994 | S. cerevisiae deletion strains, strain wtn01, stronger effect = lower value 0.971 | S. cerevisiae strains, strain wild type, stronger effect = lower value 1
